# In PubChem BioAssay AID624202 (National Center for Advancing Translational Sciences (NCATS), 2012):
# The whole screen tested about 380,000 compounds, of which about 4,000 (1.1%) were called active. Not shown: some 3% with an inconclusive outcome. Calls come from the whole dose curve; as a rule, active = well fitted activation curve with a large enough effect; inconclusive = small, poorly fitted or top-dose-only effect; inactive = no such curve, though single readings can be large or run the other way. Shown is part of a subset that was picked to be rich in actives. Entries that show only a call come without a potency.
# Assay: qHTS Assay to Identify Small Molecule Activators of BRCA1 Expression; note: nearly all actives have a fitted effect of over 80% in size
# Settings: MCF7-BRCA1-FFLuc reporter, luminescence, 48 h; series mostly up to 46.1 µM
# Summary of the method: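 Luminescence from a BRCA1-driven firefly luciferase in MCF7 cells was read after 48 h compound exposure at 37 C. Data normalized against DMSO and a 10microM genistein activation control, then curve-fitted across the titration.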
# Potency is the fitted concentration of half-maximal effect.
row,Compound,Potency
1,C/C(Cc1ccccc1)=N\NC(=O)CNC(=O)c1ccc2c(c1)OCCO2,inactive
2,O=C(NC1=NCCS1)c1ccc(Cl)s1,5.62 µM (active)
3,CC(C)=CCc1c(O)c(CC=C(C)C)c2occ(-c3ccc(O)cc3)c(=O)c2c1O,inactive
4,CCOc1ccc(C(=O)CCN2CCOCC2)cc1,inactive
5,CCOc1ccc(NC(=O)c2ccc(NC(=O)CN3C(=O)C(=O)N(CC(C)C)C3=O)cc2)cc1,inactive
6,Cc1cc(C)nc(NC(=O)Nc2ccccc2C(F)(F)F)n1,inactive
7,COCn1c(COc2ccccc2)nc2ccccc21,12.6 µM (active)
8,CCn1c2ccc(F)cc2c2nnc(SCCN3CCOCC3)nc21,inactive
9,O=C(NCc1ccc(Cl)cc1)C1CCN(S(=O)(=O)c2cccs2)CC1,inactive
10,COC(=O)c1ccc(CSc2nncn2C)cc1,10 µM (active)
11,COC(=O)C1=C(C(=O)OC)[C@@H]2N(Cc3ccccc3)c3ccccc3[C@@]23C[C@@H](C(=O)OC)N(S(=O)(=O)c2ccc(C(F)(F)F)cc2)C3=N1,inactive
12,O=C(Cn1c(=O)n(-c2ccc(F)cc2)c(=O)c2sc3ccccc3c21)NC1CCCC1,inactive
13,O=C(COc1cccc(-n2cnnn2)c1)NCCC1=CCCCC1,inactive
14,CN(C)CCN(C(=O)C1=COCCO1)c1nc2ccc(Cl)cc2s1,12.6 µM (active)
15,COc1ccc(CCNc2ncnc3onc(-c4ccc(Cl)cc4)c23)c(OC)c1,inactive
16,CCOC(=O)c1c(C)[nH]c(C)c1S(=O)(=O)N1CCCC(C(=O)NCc2ccccc2Cl)C1 (stereo not drawn),inactive
17,C[C@H](NC(=O)c1ccccc1)C(=O)OCC(=O)c1c[nH]c2ccccc12,inactive
18,Cc1nn(Cc2ccc(Cl)cc2)c(Cl)c1/C=N/NC(=O)CNc1ccccc1F,inactive
19,CC(=O)c1ccc(NC(=O)c2nc(-c3ccc(C)cc3)n3c2CCCCC3)cc1,inactive
20,CN(C(=O)c1ccccn1)c1nnc(-c2ccccn2)s1,11.2 µM (active)
21,Cc1ccc2c(c1)c1c(c(=O)n(-c3ccccc3)c(=O)n1CC(=O)c1ccc(Cl)cc1)n2C,inactive
22,Cc1ccc(-c2nnc3ccc(SCC(N)=O)nn23)cc1,inactive

row,Compound,Potency
1,COc1ccc(Cl)cc1N(C)C(=O)c1cc2c(=O)oc3ccc(C)cc3c2s1,inactive
2,COC(=O)CC1Oc2ccccc2-n2cc(-c3ccccc3)nc21 (stereo not drawn),inactive
3,Cc1cccc(NC(=O)N2CCN(C)c3ncccc32)c1C,inactive
4,O=[N+]([O-])c1c(NCCO)cc(Sc2nc3ccccc3s2)c2nonc12,inactive
5,COC(=O)c1sccc1N/N=C(\C)c1ccc(F)c(Cl)c1,inactive
6,O=C(O)C1=C/C(=C/C=[N+]2c3cc(O)c(O[C@H]4OC(CO)[C@@H](O)[C@@H](O)[C@@H]4O)cc3C[C@@H]2C(=O)[O-])C[C@H](C(=O)O)N1 (stereo partly drawn),inactive
7,OC(CBr)CN1CCCCC1 (stereo not drawn),inactive
8,COc1ccc(-n2cnc3cc(NCc4ccco4)ccc32)cc1,8.91 µM (active)
9,CCC(=O)N1CCc2cc(Br)cc(S(=O)(=O)NCc3ccc(Cl)cc3)c21,inactive
10,CC1=C(C(=O)Nc2ccccc2)C(c2ccc(C)cc2)n2nc(SCc3ccccc3C)nc2N1 (stereo not drawn),inactive
11,Cc1cc(C(=O)COc2ccccc2Cl)c(C)n1C1CC1,12.6 µM (active)
12,COc1ccc(CCNC(=O)CCCn2c(=O)c3ccccc3n(Cc3ccc(C)cc3)c2=O)cc1OC,inactive
13,O=C1O/C(=C\c2ccc(O)cc2)C(O)=C1c1ccc(O)cc1,inactive
14,COc1ccc(C2=Nc3cc(C)ccc3OC2)cc1,11.2 µM (active)
15,COCCCN1C(=O)c2ccc(C(=O)Nc3ccc(OC)cc3OC)cc2C1=O,inactive
16,Cc1ccc(NC(=O)CSCC(=O)NC2CCCCC2)cc1,inactive
17,CCn1c(CNC(=O)C23CC4CC(CC(C4)C2)C3)nnc1SCC(=O)Nc1ccc(OC)cc1,inactive
18,O=C(Nc1ccc(Cl)cn1)c1cnn2cccnc12,6.31 µM (active)
19,Cc1ccc(NC(=O)c2oc3ccccc3c2NC(=O)Cc2cccs2)cc1,inactive
20,Cc1ccc(CN(C(=O)c2ccccc2[N+](=O)[O-])c2ccccn2)cc1,inactive
21,Cc1oc2c(c1C(=O)Nc1ccc(F)c(F)c1)C1=NCCN1C=N2,inactive
22,CC1CN(C(=O)c2cc(COc3c(F)cccc3F)on2)CCN1C (stereo not drawn),inactive

row,Compound,Potency
1,O=C(O)CCC(=O)Nc1ccc(N2CCOCC2)cc1,inactive
2,O=C(Nc1ccc2nc(SCCOc3ccccc3)sc2c1)c1ccco1,inactive
3,Brc1nc2ncnc(NCc3ccco3)c2[nH]1,inactive
4,O=C(NCc1ccccc1)C1CCN(S(=O)(=O)c2ccc3[nH]c(=O)ccc3c2)CC1,inactive
5,COc1ccc2c(Cl)c(C(=O)NCc3ccco3)sc2c1,11.2 µM (active)
6,Cc1ccc(Cn2c(=O)n(CCCC(=O)NCc3ccccc3Cl)c(=O)c3ccccc32)cc1,inactive
7,O=C(CC1Oc2ccccc2NC1=O)NCc1ccc(F)cc1 (stereo not drawn),inactive
8,CCOc1n[nH]c(-c2ccccc2)n1,inactive
9,O=C(c1cccc(Cl)c1)N1CCN(CCc2ccncc2)CC1,inactive
10,CCOc1ccc(OCC)c(NC(=O)CN(c2ccc(C)cc2)S(=O)(=O)c2c(C)n[nH]c2C)c1,inactive
11,COc1ccc(C(=O)OCC(=O)c2ccc(Cl)s2)c(OC)c1OC,inactive
12,CCn1nc(C)c(/C=N/NC(=O)Cc2ccc(Cl)cc2)c1C,7.94 µM (active)
13,COc1cccc(Nc2ncccc2C(=O)O)c1,11.2 µM (active)
14,Cc1cc(C(=O)NCCc2ccc(Cl)cc2)c(C)o1,8.91 µM (active)
15,COc1ccc2c(c1)O/C(=C\c1ccccc1O)C2=O,12.6 µM (active)
16,COc1cccc(NC(=O)CSc2cc(=O)n(C)c3ccc(Cl)cc23)c1,inactive
17,O=C1CC(c2ccccc2)CC2=C1C(c1ccco1)n1nc(C(F)(F)F)nc1N2 (stereo not drawn),inactive
18,O=C(Nc1ccc(Cl)cc1)c1cnn2c1NC(=C1CC1)C=C2C(F)F,inactive
19,COc1ccc(Cl)cc1NC(=O)Cn1c(=O)c2ccccc2n2nncc12,inactive
20,Cc1cc(C)cc(NC(=O)CSc2ccccc2)c1,inactive
21,CCn1cc(C(=O)NCCc2ccccc2)c(=O)c2cc(S(=O)(=O)N3CCCCCC3)ccc21,inactive
22,CC(C)c1ccc(C(=O)NCCCc2ccccc2)cc1,10 µM (active)

row,Compound,Potency
1,COc1ccccc1-c1cc2nc(C)c(CCC(=O)NC3CCCCC3)c(C)n2n1,inactive
2,O=C(NCCc1ccccc1)C1CC1,inactive
3,Cc1ccc(N2CCN(C(=O)CCc3c(C)nc4c(c3C)c(=O)n(C)c(=O)n4C)CC2)c(C)c1,inactive
4,CC(C)c1ccc(NC(=O)Cn2c3ncccc3c(=O)n2-c2ccccc2)cc1,inactive
5,COc1cccc(OCc2cc(C(=O)N3CCN(C(=O)c4ccco4)CC3)no2)c1,11.2 µM (active)
6,Cc1cccc(NC(=O)COC(=O)c2ccccc2OCc2cccc(Br)c2)c1,inactive
7,Cc1cc(C)cc(NC(=O)Cn2c(=O)c3ccccc3n3nncc23)c1,inactive
8,CCOc1ccc(CCNC(=O)c2cc3c(=O)n(C)c4ccccc4c3n2C)cc1,inactive
9,COc1ccccc1CNS(=O)(=O)c1cc(C(=O)NCc2ccccn2)c(Cl)cc1Cl,inactive
10,COc1ccc2nc(N3CCN(C(=O)c4ccc([N+](=O)[O-])o4)CC3)sc2c1,inactive
11,Cc1cccc(N2CCN(c3ccc(C(=O)O)cc3NC(=O)c3ccccc3F)CC2C)c1 (stereo not drawn),inactive
12,Cc1cccc(NC(=O)Cn2c(=O)n(CCC(C)C)c(=O)c3cccnc32)c1,inactive
13,CC(C)CNC(=S)NNC(=O)c1ccccc1OC(F)F,inactive
14,Nc1[nH][nH]c(=O)c1N=Nc1ccc2c(c1)OCO2,12.6 µM (active)
15,CCOc1ccc(N(C)S(=O)(=O)c2cc(-c3cnc(C)o3)ccc2OC)cc1,inactive
16,O=C(Nc1cccc(F)c1)NC1CCCCCCC1,3.55 µM (active)
17,COc1c(Cl)cc(Cl)cc1C(=O)Nc1cccc2cccnc12,inactive
18,OC(CBr)C[n+]1cccc2cc(Br)ccc21 (stereo not drawn),inactive
19,CCOc1ncccc1C(=O)Nc1ccc2c(c1)OCCO2,inactive
20,CCOC(=O)CC1(NC(=O)c2cc(COc3cncc(Cl)c3)on2)CCCCC1,inactive
21,Cc1oc2ncn(CC(C)C)c(=O)c2c1C(=O)N1CCN(c2ccccc2F)CC1,inactive
22,CCOC(OCC)c1ccc(/C=C\c2nccc(N)n2)cc1,3.16 µM (active)

row,Compound,Potency
1,CCc1ccccc1NC(=O)Cn1c(=O)n(CC2CCC(C(=O)NCCc3ccccc3)CC2)c(=O)c2ccccc21 (stereo not drawn),inactive
2,Cc1nc(NC(=O)C2CCCCC2)sc1C,12.6 µM (active)
3,CCN(C(=O)CSc1nnc(-c2ccncc2)o1)c1ccccc1,inactive
4,Cn1c(SCC(=O)c2ccc(F)cc2)nnc1-c1ccccn1,inactive
5,O=C(CSCc1cccs1)N1CCCC1,12.6 µM (active)
6,CSc1nn(Cc2cccc(C)c2)c(N)c1S(=O)(=O)c1ccccc1,inactive
7,O=C(N/N=C/c1cccc([N+](=O)[O-])c1)C1CC(=O)N(c2ccc(Br)cc2)C1 (stereo not drawn),inactive
8,Cc1cc(/C=C2/SC(=O)N(CC(=O)N3CCCC3)C2=O)ccc1N1CCOCC1,inactive
9,COc1ccc2nc(SCC(=O)Nc3c(C)cc(C)cc3C)[nH]c2c1,inactive
10,CC(C)(C)C(=O)Nc1ccc(-c2cn3cccnc3n2)cc1,2.82 µM (active)
11,Nc1cc(N)nc(SCc2cccc(F)c2)n1,12.6 µM (active)
12,CSc1ccccc1NC(=O)c1cc(C2CC2)on1,inactive
13,COc1cc2[nH]c(C)c(CCN3CCN(c4ccccc4)CC3)c2cc1OC,inactive
14,COc1ccc(N(CC(=O)NCCc2ccc(Cl)cc2)S(=O)(=O)c2c(C)nn(C)c2C)cc1,inactive
15,Cc1nc2ccc(S(=O)(=O)NC(C(=O)NCc3ccccc3Cl)C(C)C)cc2s1 (stereo not drawn),inactive
16,Cc1ccc(S(=O)(=O)NCC(=O)Nc2ccc3c(c2)OCCO3)cc1,inactive
17,CCCNC(=O)c1ccc(Cn2c(SCC(N)=O)nc3ccccc3c2=O)cc1,inactive
18,COc1ccc2c(c1)c(=O)c(S(=O)(=O)c1ccc(F)cc1)cn2CC(=O)Nc1ccc(C)cc1C,inactive
19,Cc1cc(C)c(NC(=O)CCc2c(C)nc3c(c(C)nn3C(C)(C)C)c2C)c(C)c1,inactive
20,O=C(COC(=O)Cc1ccc(Cl)cc1Cl)NCc1ccco1,inactive
